Data from PubChem BioAssay (EPA / NIEHS).
Calls of active or inactive are those of the source. The calls were made as follows: active = hit-call score of the fitted dose curve at least 0.9, where 1 is the maximum; inactive = score below 0.9.

Each molecule was assayed against Transcription factor E2F1 (Homo sapiens) (UniProt Q01094) (assay: ATG_E2F_CIS: Attagene CIS-FACTORIAL HepG2 Assay for human E2F Transcription Factor 1 (AID 2282935)). Details: HepG2 Attagene cis-reporter, E2F reporter RNA transcripts; actives raise or lower the signal.
Method: ATG_CIS is a cell-based, multiplexed-readout assay that uses HepG2, a human liver cell line, with measurements taken at 24 hours after chemical dosing in a 24-well plate.ATG_E2F_CIS is one of 52 assay component(s) measured or calculated from the ATG_CIS assay. It is designed to make measurements of mRNA induction, a form of inducible reporter, as detected with fluorescence intensity signals by Reverse transcription polymerase chain reaction (RT-PCR) and Capillary electrophoresis technology.Data from the assay component ATG_E2F_CIS was analyzed into 1 assay endpoint. This assay endpoint, ATG_E2F_CIS, was analyzed with bidirectional fitting relative to DMSO as the negative control and baseline of activity. Using a type of inducible reporter, measures of mRNA for gain or loss-of-signal activity can be used to understand the reporter gene at the transcription factor-level as they relate to the gene E2F1. Furthermore, this assay endpoint can be referred to as a primary readout, because this assay has produced multiple assay endpoints where this one serves a reporter gene function. To generalize the intended target to other relatable targets, this assay endpoint is annotated to the dna binding intended target family, where the subfamily is E2F transcription factor.
Human liver HepG2 cells are transiently transfected with multiple reporter transcription units (MRTUs) in 6-well plates using FuGene 6 reagent (Roche; 3 ml FuGene/1 mg DNA). The MRTU constructs are regulated by a cis-regulating element (promoter). […] A major difference between the CIS and TRANS system is that in CIS activities of endogenous TFs are measured, whereas the TRANS assay evaluates changes in activities of exogenous, chimeric NR-Gal4 proteins. […] At the end of 24 hour incubation, total RNA was isolated using TriZol reagent (Invitrogen). The isolated RNA is then reverse-transcribed using oligo(dT) primer and Mo-MLV reverse transcriptase (Invitrogen) with DNAse I (Ambion) treatment for 30 min. The one-tenth of the produced cDNA was amplified by PCR using Taq DNA polymerase (Invitrogen) and two reporter sequence-specific primers. The PCR products were fluorescently labeled by primer extension with 6-arboxyfluorescein (6-FAM) 5'-labeled reporter sequence-specific primer (2 min at 95 C, 20 s at 68 C and 10 min at 72 C) and these products were digested with 5U of HpaI (New England Biolabs) for 2h at 37 C. The fragments were purified using Qiaquick PCR columns (Qiagen), analyzed on an ABI 3130xL genetic analyzer (Applied Biosystems) with peak positions identified by using a set of X-rhodamine (ROX)-labeled MapMarker1000 molecular weight standards (BioVentures). The raw capillary electrophoresis data was processed using Attagraph software (Attagene).

Transcription factor E2F1 (Homo sapiens), sequence (Q01094 whole entry, looked up): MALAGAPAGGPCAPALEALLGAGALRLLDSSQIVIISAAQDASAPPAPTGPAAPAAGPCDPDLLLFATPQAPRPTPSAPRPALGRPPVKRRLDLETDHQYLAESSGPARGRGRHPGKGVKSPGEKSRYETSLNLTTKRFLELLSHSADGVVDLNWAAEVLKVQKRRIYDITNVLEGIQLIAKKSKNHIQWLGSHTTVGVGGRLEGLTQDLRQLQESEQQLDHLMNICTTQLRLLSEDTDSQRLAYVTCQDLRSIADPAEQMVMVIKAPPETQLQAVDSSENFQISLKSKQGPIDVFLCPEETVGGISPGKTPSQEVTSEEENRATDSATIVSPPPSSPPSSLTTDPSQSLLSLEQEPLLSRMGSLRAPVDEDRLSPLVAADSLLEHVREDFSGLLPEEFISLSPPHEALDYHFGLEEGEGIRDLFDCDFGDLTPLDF

| Compound | outcome | AC50 |
| --- | --- | --- |
| O=C(N[C@H](c1ccccc1)[C@@H]1CN2CCC1CC2)c1c(Cl)ccc(C(F)(F)F)c1Cl | inactive |  |
| CCC[CH2][Sn]([Cl])([CH2]CCC)[CH2]CCC | inactive |  |
| CCCCC(CC)COC(=O)c1ccc(C(=O)OCC(CC)CCCC)c(C(=O)OCC(CC)CCCC)c1 (stereo not given) | inactive |  |
| CCCCCCCCOC(=O)c1ccc(C(=O)OCCCCCCCC)c(C(=O)OCCCCCCCC)c1 | inactive |  |
| Oc1ccc2ccc3cccc4ccc1c2c34 | inactive |  |
| CCNS(=O)(=O)C(F)(F)C(F)(F)C(F)(F)C(F)(F)C(F)(F)C(F)(F)C(F)(F)C(F)(F)F | inactive |  |
| [Cl-].[Cl-].[Hg+2] | inactive |  |
| CCC12COCN1COC2 | inactive |  |
| COC(=O)c1ccccc1N | inactive |  |
| ClC1=C(Cl)C2(Cl)C3C(Cl)C=CC3C1(Cl)C2(Cl)Cl (stereo not given) | inactive |  |
| O=[N+]([O-])c1ccc(Oc2ccc(Cl)cc2Cl)cc1 | inactive |  |
| CCN(CC)CCO | inactive |  |
| CC(C)(C)OOC(C)(C)CCC(C)(C)OOC(C)(C)C | inactive |  |
| CCCCCCCCCCCCCN1CC(C)OC(C)C1 (stereo not given) | inactive |  |
| O=Cc1ccco1 | inactive |  |
| CC(O)CCO (stereo not given) | inactive |  |
| CC(C)(O)c1cnn2c(-c3ccc(F)c(-c4c(F)cccc4C#N)c3)cnc2n1 | inactive |  |
| O=C(Oc1ccc(Br)cc1)N1CCN2CCC1CC2 | inactive |  |
| COP(=S)(OC)SCN1C(=O)c2ccccc2C1=O | inactive |  |
| Cc1cccc(N)c1N | inactive |  |

| Compound | outcome | AC50 |
| --- | --- | --- |
| c1ccc(C2CO2)cc1 (stereo not given) | inactive |  |
| CC(C)(C)OOC(=O)c1ccccc1 |  | 158 µM (active) |
| CCOC(=O)[C@]1(c2ccccc2)Oc2ccccc2[C@@H]1N | inactive |  |
| c1ccc2c(c1)oc1ccccc12 | inactive |  |
| O=C1CCCO1 | inactive |  |
| c1ccc(N=Nc2ccccc2)cc1 | inactive |  |
| O=P(OCCCl)(OCCCl)OCCCl | inactive |  |
| Cc1ccc(N)cc1 | inactive |  |
| CO[C@@H]1[C@H](OC(=O)NC(=O)CCl)CC[C@]2(CO2)[C@H]1[C@@]1(C)O[C@@H]1CC=C(C)C | inactive |  |
| Oc1ccccc1Cl | inactive |  |
| CNC(=O)Oc1cccc2c1OC(C)(C)C2 | inactive |  |
| CCCCOC(=O)c1ccccc1C(=O)OCc1ccccc1 | inactive |  |
| Cn1cc(-c2ccccc2)c(=O)c(-c2cccc(C(F)(F)F)c2)c1 | inactive |  |
| Clc1ccc(C(c2ccc(Cl)cc2)C(Cl)Cl)cc1 | inactive |  |
| Cc1ccc(N)c(N)c1 | inactive |  |
| Cc1ccc([N+](=O)[O-])cc1 | inactive |  |
| Cc1cc(N=Nc2ccccc2C)ccc1N | inactive |  |
| Brc1ccc(Oc2ccccc2)cc1 | inactive |  |
| ClCCOCCCl | inactive |  |
| N#CC(Br)(Br)C(N)=O | inactive |  |
